# Shown are actives, neighbours in structure and some others; about 4.6% of the full set was active somewhere.
# tim23-1 inh – growth inhibitors of tim23-1 mutant yeast, primary screen, luminescence, uHTS. AID 463212, 2010. S. cerevisiae tim23-1 growth, BacTiter-Glo luminescence, 24 h. actives 1.3% (n = 330,000). inhibition, % at 20 µM;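 active means growth inhibition of the mutant yeast at or above 50%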;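 further: temperature-sensitive mutant grown at 25 °C; plate controls were DMSO-treated mutant yeast for no effect and medium wells lacking yeast for full effect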
# SKKanGAS inh – S. pyogenes SKKanGAS growth inhibitors in kanamycin, primary screen, streptokinase expression inhibitor project, SKKanGAS strain, BacTiter-Glo luminescence; 6 h; inhibition, % at 7.5 µM; actives 1.3% (n = 300,000); AID 1662, 2009;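 active means mean replicate score, as percent of positive control median, at least 50; inconclusive means mean below 50 but one replicate at or above 50; inactive means mean and every replicate below 50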;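 further: strain carries kanamycin resistance gene driven by streptokinase promoter and grows in 40 µg/ml kanamycin; loss of luminescence reflects streptokinase promoter inhibition or plain growth inhibition; 0% = median of DMSO wells and 100% = positive control at its reference dose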
# NLRP3 yeast inh – NALP3 inflammasome inhibitors in reconstituted yeast, primary screen, luminescence, uHTS; inhibition, % at 10 µM; actives 0.39% (n = 330,000); AID 2825, 2010; Yeast reconstituted NLRP3/ASC/caspase-1, beta-gal luminescence, 24 h;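 active means inhibition of 50% or more; inactive means inhibition below 50%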;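 further: plate controls were induced DMSO wells for no effect and uninduced yeast grown without galactose for full effect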
# tim10-1 inh – growth inhibitors of tim10-1 mutant yeast, primary screen, luminescence, uHTS. S. cerevisiae tim10-1 ts strain growth, BacTiter-Glo, 24 h. inhibition, % at 20 µM. actives 2.2% (n = 330,000);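 active means inhibition of at least 40%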;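 further: mutant grown at 25 °C; 0% = DMSO wells with yeast and 100% = wells holding no yeast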
# TIM10 inh – growth inhibitors of isogenic TIM10 control yeast, primary screen, counter-screen for tim10-1 yeast inhibitor project, luminescence, uHTS. S. cerevisiae TIM10 strain growth, BacTiter-Glo luminescence, 24 h. inhibition, % at 10 µM. actives 1.4% (n = 330,000);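 active means inhibition of 40% or more at the single tested concentration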;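 further: wild-type TIM10 isogenic control strain grown at permissive 25 °C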
# PfHsp90 yeast 2 – growth inhibition of PfHsp90-expressing yeast, primary screen, antimalarial PfHsp90 inhibitor project, S. cerevisiae, BacTiter-Glo luminescence, single point, set 2; BacTiter-Glo ATP, 48 h; yeast lacking PDR1 and PDR3 efflux regulators; inhibition, % at 9.4 µM; actives 0.32% (n = 310,000);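 active means every replicate shows inhibition above about 80%, whatever the replicate mean, limit read from the data; inconclusive means mean inhibition reaches the set limit but some replicate falls short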;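 further: 0% = DMSO neutral controls and 100% = 20 µM radicicol positive controls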
# An asterisk follows results filed as active; ? = inconclusive; . = no result given.
SMILES,tim23-1 inh,SKKanGAS inh,NLRP3 yeast inh,tim10-1 inh,TIM10 inh,PfHsp90 yeast 2
Cc1ccc(CN(C)C(=O)c2c(C)nn(-c3ccccc3)c2C)cc1,13.7,-1.1,10.0,7.6,7.7,17.2
Cc1nc2ccc(NC(=S)N3CCOCC3)cc2nc1C,3.2,5.4,17.7,1.4,2.3,12.3
CC(C)(C)Nc1nc(NN)nc(NC(C)(C)C)n1,25.1,87.0*,3.8,23.3,21.3,-6.3
C[C@@H](NS(=O)(=O)c1cc(Cl)ccc1F)[C@H](O)c1ccccc1,.,.,.,.,.,-8.2
CC(=O)c1ccccc1NC(=O)Cn1c(=O)cnc2ccccc21,11.8,-6.0,13.7,19.4,-11.0,13.7
O=C(O)c1cccc(-c2ccc(/C=C3/SC(=Nc4ccccc4)N(Cc4cccnc4)C3=O)o2)c1,15.2,52.7*,10.8,36.5,19.3,-16.0
O=C(Nc1nnc(SCc2ccc(F)cc2)s1)c1ccccn1,10.3,62.6*,41.0,19.6,-0.2,101.0*
Clc1ccc(-c2nc(N3CCCCC3)nc3ccccc23)cc1,0.6,89.9*,-7.5,15.1,24.0,4.3
N#Cc1ccc(Cl)cc1NC(=O)CSc1nc2nc(-c3cccs3)cc(C(F)(F)F)c2c(=O)[nH]1,12.2,55.0*,10.4,5.5,-0.5,.
C/C(=N/NS(=O)(=O)c1ccc(CC(C)C)cc1)c1ccncc1,-0.4,0.2,21.6,-15.5,2.0,-9.7
O=C(Nc1ccccc1)Nc1ccno1,-1.2,-3.5,6.8,-12.0,-16.1,-12.5
Oc1c(C(Nc2ccccn2)c2cccnc2)cc(Cl)c2cccnc12 (configuration not stated),49.0,94.7*,31.5,19.9,33.3,103.0*
CC(=O)Nc1ccc(NC(=O)CSc2nnc(NC(=O)c3ccc(Br)o3)s2)cc1,16.8,73.0*,8.7,8.1,0.8,-0.4
O=C(NCCO)c1ccc2c3n(nc2c1)-c1ccccc1CO3,4.8,2.7,9.7,12.5,11.3,6.2
Cc1ccc(N=Nc2ccc(O)c(P(=O)(c3ccccc3)c3ccccc3)c2)cc1,3.0,49.7*,17.2,-4.4,0.6,-33.5
COc1ccc2c(c1)OC[C@H]1[C@H]2N2C(=O)c3cc(Br)ccc3NC(=O)[C@@]2(C)[C@H]1c1ccccc1,46.5,.,12.0,35.7,8.2,102.3*
Cc1cccc(-n2c(SCC(=O)N(C)C3CCS(=O)(=O)C3)nc3ccccc3c2=O)c1C (configuration not stated),-14.4,1.9,18.0,-20.1,-8.1,20.2
CN(C(=O)c1nn(C)c2c1CSc1ccccc1-2)c1ccc(F)cc1,36.9,-5.6,9.2,35.3,-0.3,-0.7
CCCCOC(=O)c1ccc(NC(=S)N2CCN(c3ncc4c(=O)c(C(=O)O)cn(CC)c4n3)CC2)cc1,4.8,91.6*,-0.2,-3.8,-8.9,33.9
NNC(=O)c1ccc(OCC2CC(c3ccc(Cl)cc3)=NO2)cc1 (configuration not stated),41.1,50.6*,29.8,10.3,22.8,16.2
CCOC(=O)c1csc(Nc2nc3ccc(F)cc3s2)n1,19.7,52.7*,4.6,31.8,22.4,-47.9
Cc1ccc(S(=O)(=O)N(C(=O)c2ccncc2)c2ccc(OC(=O)c3ccncc3)cc2)c(C)c1,21.6,-17.9,15.1,-17.0,5.2,89.2*
Nc1c(C(=O)c2ccccc2)oc2ccccc12,28.7,-5.9,-21.8,15.7,22.8,34.3
O=C(O)C1C=Cc2ccccc2N1C(=O)c1ccccc1 (stereo not drawn) (tested in a mixture with another compound),.,.,.,.,.,-3.7
CCOC(=O)c1sc(Nc2nc3ccc(OC)cc3s2)cc1C,38.6,49.7*,14.9,12.9,18.0,-9.7
SMILES,tim23-1 inh,SKKanGAS inh,NLRP3 yeast inh,tim10-1 inh,TIM10 inh,PfHsp90 yeast 2
COCCCNC(=O)/C(C#N)=C/c1ccc(OCC(=O)O)c(OC)c1,1.6,0.8,7.0,-4.3,9.5,-15.0
CN1CC(c2ccc(Cl)c(Cl)c2)[C@@]2(COc3ccccc3C2=O)[C@@]12C(=O)Nc1ccccc12 (some centres not stated),14.4,79.2*,-9.5,11.0,-13.5,15.2
Cc1cc(-c2cc(-c3ccc(Cl)cc3)nc(N)c2C#N)co1,33.1,16.7,15.1,24.6,28.5,121.9*
O=C(Cn1cc(COc2c(F)c(F)c(Br)c(F)c2F)nn1)c1ccc(O)cc1,.,.,.,.,.,-6.2
OC(C1=CC(=Cc2ccncc2)c2ccccc21)c1ccncc1 (configuration not stated),.,.,.,.,.,-13.0
COc1cccc(NC(=O)c2ccco2)c1,33.9,4.5,27.7,6.1,18.0,2.5
Cc1nc2ccc(C(=O)N3CCCC(CO)(Cc4ccc(F)cc4F)C3)cc2nc1C (configuration not stated),18.9,-14.2,24.9,25.4,7.8,14.9
CCN=C1S/C(=C\c2ccc(-c3cccc(C(=O)O)c3)o2)C(=O)N1CC,17.3,56.3*,2.7,25.9,6.3,-8.2
O=C(Nc1cccc(-c2csc(Nc3cccc(C(F)(F)F)c3)n2)c1)c1ccccc1,26.0,93.4*,16.8,25.8,29.9,62.6
COc1ccc(C(=O)Nc2c3c(nn2-c2ccc([N+](=O)[O-])cc2)CS(=O)(=O)C3)cc1,5.6,51.7*,18.9,12.0,-2.8,2.6
O=C(Cn1nc2ccccc2n1)N/N=C/c1cc([N+](=O)[O-])ccc1O,10.8,104.2*,30.7,8.5,15.0,6.2
Cc1cccc(C=Nc2ccc3c4c(cccc24)CC3)c1O,37.5,-5.0,25.3,38.2,24.5,-10.4
S=c1[nH]c(-c2ccccc2)cn1/N=C/c1cccc2ccccc12,23.3,57.4*,4.6,14.1,31.9,-43.5
COc1ccc(/C=C2\Sc3ccc(C(=O)NCc4cccnc4)cc3N(C)C2=O)cc1OC,5.4,65.6*,-5.3,6.1,20.6,11.7
COc1ccc(C2C(C(=O)c3ccccc3)=C(C)Nc3nc4ccccc4n32)c(OC)c1 (configuration not stated),-15.5,88.7*,-5.2,-3.8,-0.7,2.4
NC(=O)c1ccc(NC(=O)COC(=O)CC23CC4CC(CC(Br)(C4)C2)C3)cc1,3.6,.,8.0,2.7,-9.6,-9.4
COc1ccc(N(C(=O)c2ccncc2)S(=O)(=O)c2ccc(Cl)cc2)cc1,-186.2,4.4,14.9,-33.2,-90.3,96.9*
CCNC(=S)N/N=C/c1cc(C)ccc1C,19.8,-0.6,-15.6,13.4,-24.4,4.1
Cc1cccc(CSc2ncnc3c2cnn3Cc2ccccc2)c1,-11.2,76.1*,13.5,3.3,-15.4,-3.6
COCc1ccc(-c2c(-c3ccsc3)sc3ccccc23)cc1,2.7,.,4.1,0.1,-2.6,-2.3
